From PubChem
The list is not random: actives were taken first. Their share in the collection is about 19%.
TDP1 cell noCPT: qHTS for Inhibitors of human tyrosyl-DNA phosphodiesterase 1 (TDP1): qHTS in cells in absence of CPT; Potency, µM (top dose mostly 46.2 µM), for the others: at the highest dose activity change, negative = growth inhibition, usual class: inhibitors; 15% of 420,000 active; DT40 Tdp1-/- hTDP1 cells, no CPT, ATP luminescence, 48 h; further: potency means the concentration at half of the fitted maximal effect; nearly all actives have a fitted effect of over 55% in size
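Readout: luminescence from CellTiter-Glo after 30 min in the dark at RT. Cells: DT40 Tdp1-/- with stable hTDP1, 400/well. Exposure: compounds alone, ≥48 hr, 37 °C.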
IL-1B inflam inh: qHTS for Inhibitors of Inflammasome Signaling: IL-1-beta AlphaLISA Primary Screen | THP-1 LPS/ATP IL-1B secretion, AlphaLISA, 16 h; hits give low values | activity change, % at 57.5 µM | 4.7% of 360,000 active; in the data active means activity change below about -50%; inconclusive means mostly about -30% to -49%
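THP-1 cells pretreated 1 hr with compounds (up to 57.5 uM final), then stimulated with LPS (250 ng/mL final) plus ATP (1.25 mM final); secreted IL-1B measured by AlphaLISA after 16 hr, decreased signal indicating inhibition.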
HT1080NT lethal: qHTS for induction of synthetic lethality in tumor cells producing 2HG: qHTS for the HT-1080-NT fibrosarcoma cell line; HT-1080-NT fibrosarcoma viability, CellTiter-Glo ATP luminescence, 48 h; Potency, µM (series often up to 46.1 µM), for the others: top-dose activity, negative = less viability, most hits filed as cytotoxic; 1.6% of 360,000 active;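 further: NT is the 2HG producing partner of a matched IDH1 knockdown line; potency means the concentration at half of the fitted maximal effect; 0% = DMSO-treated cells and -100% = media-only wells without cells; nearly all actives have a fitted effect of over 55% in size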
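HT-1080-NT fibrosarcoma cells (2HG-overproducing), 750 cells/well in RPMI with 5% FBS, dosed after 2 h and incubated 48 h at 37C. CellTiter-Glo luminescence normalized to DMSO and no-cell wells; concentration-response curves fitted and classed.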
ELG1 repair inh: qHTS screen for small molecules that inhibit ELG1-dependent DNA repair in human embryonic kidney (HEK293T) cells expressing luciferase-tagged ELG1 | HEK293T ELG1-luciferase reporter, luminescence, 16 h; DNA damage induced by 5-fluorouridine | Potency, µM (series often up to 46.1 µM), without a hit: top-dose activity change, negative = inhibition, usual class: inhibitors | 2.3% of 330,000 active; further: potency means the concentration at half of the fitted maximal effect; nearly all actives have a fitted effect of over 55% in size
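5-Fluorouridine DNA damage + compound/DMSO, 2,000 cells/well, 16 h, 37 °C/5% CO2. ONE-Glo, 30 min RT, luminescence. Readout = decrease in reporter signal.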
DT40 TDP1 CPT: qHTS for Inhibitors of human tyrosyl-DNA phosphodiesterase 1 (TDP1): qHTS in cells in presence of CPT | chicken DT40 Tdp1-/-;hTDP1 cells + 20 nM CPT, ATP luminescence, 48 h | Potency, µM (series often up to 46.2 µM), without a hit: at the highest dose activity change, negative = growth inhibition, hits mostly inhibitors | 12% of 420,000 active | AID 686979, 2013; further: potency means the concentration at half of the fitted maximal effect; nearly all actives have a fitted effect of over 55% in size
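Chicken DT40 Tdp1-/- cells stably complemented with human TDP1 were seeded at 400 cells/well in medium containing 20 nM camptothecin, exposed to pin-transferred compounds, and grown at 37 °C for at least 48 hr. Viability was read as ATP luminescence.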
HT1080 IDH1KD tx: qHTS for induction of synthetic lethality in tumor cells producing 2HG: qHTS for the HT-1080-IDH1KD cell line; 2% of 360,000 active; Potency, µM (top dose mostly 46.1 µM), without a hit: top-dose activity, negative = toxicity, hits mostly cytotoxic; HT-1080 IDH1 knockdown viability, ATP luminescence, 48 h; AID 686971, 2013;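 further: potency means the concentration at half of the fitted maximal effect; 0% = DMSO wells and -100% = cell-free medium wells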
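% activity derives from luminescence (CellTiter-Glo), normalised to DMSO and no-cell wells. HT-1080-IDH1KD cells, 750/well, had 48 h compound exposure at 37 °C.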
Starred values were filed as active, the others as inactive; ? = inconclusive; · = not tested or not shown. Unless noted, the call rests on the fitted dose curve; in most records, active means well fitted curve in the direction sought with a large enough effect; inconclusive means small, poorly fitted or top-dose-only effect, or another doubt; inactive means no such curve, though single readings can be large; an effect the other way counts as inactive or inconclusive. Unless noted, on the % scale 0 is the no-effect control and ±100 the full control effect.

SMILES	TDP1 cell noCPT	IL-1B inflam inh	HT1080NT lethal	ELG1 repair inh	DT40 TDP1 CPT	HT1080 IDH1KD tx
CCCCC(NC(=O)COc1cc2c(c3oc(=O)cc(C)c13)CCC(C)(C)O2)C(=O)O (stereo unspecified)	-6%	-12	2%	-5%	-11%	-1%
C=C1SC(=Nc2ccccc2Cl)N(C(=O)c2sc3ccccc3c2Cl)C12CCCCC2	·	·	·	0%	·	·
Cc1cc(NC(=O)c2ccccc2F)on1	3%	-3	1%	?	13µM*	11%
Cc1ccc(N2CC(NC(=O)C3CC3)CC2=O)cc1C (stereo unspecified)	-8%	·	·	·	23%	·
COc1cc2c(c(OC)c1OC)-c1ccc(SC)c(=O)cc1C(NC=O)CC2 (stereo unspecified)	0.16µM*	30	0.046µM*	·	0.13µM*	?
Cc1nn(CC(=O)Nc2cccc(C(F)(F)F)c2)c(=O)c2nn(-c3ccccc3)c(C)c12	-3%	·	·	·	-2%	·
COc1ccc(CCNC(=O)COc2ccc(N(C)S(=O)(=O)c3ccc(C)cc3)cc2)cc1OC	16µM*	?	-9%	21µM*	?	-20%
CC(=O)Nc1ccc(CN2CCc3c([nH]c4ccccc34)C2C(C)(C)C)cc1 (stereo unspecified)	-19%	28	-6%	-3%	-28%	-25%
COc1ccc(NC(=O)CS(=O)CC(=O)Nc2ccc(-n3cnnn3)c(C)c2)cc1 (stereo unspecified)	0%	6	6%	1%	8%	7%
O=C(c1ccc2c(c1)OCCO2)N1CCN(c2nc(-c3cccs3)nc3ccccc23)CC1	11µM*	·	-19%	·	11µM*	-11%
O=C(CN1CCC(C(=O)c2ccc(Cl)cc2)CC1)NC1CCCC1	23µM*	28	-13%	?	?	0%
O=C(CCn1c(=O)c2ccccc2n(CC(=O)Nc2ccc(F)cc2)c1=O)NCCc1ccccc1	-18%	·	·	·	-8%	·
CS(=O)(=O)Nc1cccc(-c2nc(NCc3ccccc3)c3ccccc3n2)c1	-28%	·	·	·	?	·
Nc1[nH]n2c(=O)cc(-c3ccccc3)nc2c1N=Nc1ccc(S(N)(=O)=O)cc1	0%	-7	-4%	9%	1%	-10%
Cc1ccc(NC(=S)NNC(=O)c2c([N+](=O)[O-])c(C)nn2C)cc1	-3%	30	5.6µM*	-6%	4%	5µM*
CSc1ccc(N/N=C(/C#N)S(=O)(=O)C(C)(C)C)cc1	?	22	-12%	18µM*	?	-11%
CC(=O)c1sc(NC(=O)C2CC(=O)N(Cc3ccco3)C2)nc1-c1ccccc1 (stereo unspecified)	-23%	-95*	-5%	-13%	-11%	-4%
O=C(CCn1c(=O)c2cccn2c2cccnc21)N1CCN(c2cccc(C(F)(F)F)c2)CC1	9.2µM*	·	·	·	15µM*	·
COc1cc(NC(=O)CSc2nnc3n2C(C)(C)Cc2ccccc2-3)cc(OC)c1	?	-9	-15%	22µM*	-5%	-3%
Cc1ccc(CN2CCN(CC(=O)NCc3ccccc3Cl)C2=O)cc1	-9%	·	·	·	1%	·
COc1ccc(NC(=O)C23CC4CC(C2)CC(n2cnc(Br)n2)(C4)C3)cc1Cl	23µM*	13	-2%	?	?	-22%
